mIDH1 inhibitor = qHTS for Inhibitors of mutant isocitrate dehydrogenase 1 (IDH1): qHTS; Potency, µM (series often up to 76.6 µM), actives largely listed as inhibitors; Isocitrate dehydrogenase [NADP] cytoplasmic (Homo sapiens), O75874; AID 602179, 2012; IDH1-R132H enzyme, NADPH consumption, diaphorase/resazurin fluorescence; 0.093% of 390,000 active; note: nearly all actives have a fitted effect of over 65% in size
Target sequence (O75874 whole entry R132H, stated change not applied): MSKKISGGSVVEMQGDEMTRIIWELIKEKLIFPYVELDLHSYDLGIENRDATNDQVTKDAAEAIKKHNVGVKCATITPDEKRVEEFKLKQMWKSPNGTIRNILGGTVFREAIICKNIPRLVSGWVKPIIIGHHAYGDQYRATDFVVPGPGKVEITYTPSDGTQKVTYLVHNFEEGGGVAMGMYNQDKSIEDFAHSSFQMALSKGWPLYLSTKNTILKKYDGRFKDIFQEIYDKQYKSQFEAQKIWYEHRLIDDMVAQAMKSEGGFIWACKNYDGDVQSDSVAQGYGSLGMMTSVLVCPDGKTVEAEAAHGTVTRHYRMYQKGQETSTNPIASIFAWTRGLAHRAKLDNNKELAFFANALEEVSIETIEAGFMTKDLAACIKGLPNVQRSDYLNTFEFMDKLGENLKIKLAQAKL
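IDH1-R132H (0.5 ug/mL) preincubated 30 min with compound, then NADPH (0.016 mM) and alpha-KG (2 mM) added; 80 min at RT, pH 7.5. Remaining NADPH coupled via diaphorase/resazurin to fluorescence (540/590 nm); concentration-response curves normalized to no-enzyme control.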
DRD3 agonist = qHTS of D3 Dopamine Receptor Agonist: qHTS; D(3) dopamine receptor (Homo sapiens), P35462; max activation, %; AID 652048, 2013; 0.58% of 410,000 active; D3R DiscoveRx beta-arrestin cells, luminescence, 90 min; in the data active = max activation above about 30%
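Agonist-mode cell screen: cells plated at 1500/well and incubated overnight at 37 °C, then exposed to library compounds for 90 min at 37 °C. Detection reagent was added for 30–60 min at room temperature, and luminescence was read.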
D3 antag = qHTS of D3 Dopamine Receptor Antagonist: qHTS. D3R cells, DiscoveRx beta-arrestin luminescence, antagonist mode; active compounds read low. max response, negative = inhibition, %. 2.5% of 360,000 active; in the data active = max response below about -50%; inconclusive = no clear call, values can overlap the other calls
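Cells plated overnight at 1500 cells/well, then exposed to library compounds with dopamine controls for 90 minutes at 37 degrees C. DiscoveRx reagent added for 30–60 minutes at room temperature; luminescence read, quantitative HTS format.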
B2AR arrestin = qHTS assay of beta-arrestin-biased ligands of beta2-adrenergic receptor. 0.02% of 330,000 active. beta-arrestin recruitment to beta2AR, cell-based reporter. Potency, µM (doses to about 46.1 µM), usual class: activators. Beta-2 adrenergic receptor (Homo sapiens), P07550; note: nearly all actives have a fitted effect of over 65% in size
Integrin act MD = qHTS for Activators of Integrin-Mediated Alleviation for Muscular Dystrophy; alpha7betagal myoblasts, beta-gal FDG fluorescence, 48 h; Potency, µM (highest dose often 38.3 µM), most hits filed as activators; 0.064% of 350,000 active; note: nearly all actives have a fitted effect of over 60% in size
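alpha7betagal+/- myoblasts (passage 13, 250/well) treated 48 h at 37C with compounds at 1:260 dilution of DMSO stock. Lysed, then beta-galactosidase activity read as FDG fluorescence (ex 480/em 540) after 30 min, with pre-read for autofluorescence.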
Of the large screens only hits and unclear results are named; the others gave an inactive call. Shown are actives, neighbours in structure and some others; about 2.9% of the full set was active somewhere. Unless noted, calls come from the whole dose curve; as a rule, active = well fitted curve in the direction sought with a large enough effect; inconclusive = small, poorly fitted or top-dose-only effect, or another doubt; inactive = no such curve, though single readings can be large; an effect the other way counts as inactive or inconclusive.

CCn1c(=O)c(-c2nc3ccccc3[nH]2)c(O)c2ccccc21	D3 antag -86.3
Cc1cccc(Cn2cnc3c(cnn3-c3ccc(Cl)cc3)c2=O)c1	none (no result: D3 antag, B2AR arrestin, Integrin act MD)
COc1c(Br)cc2c(C)c(C(=O)O)oc2c1Br	DRD3 agonist 32.7
CC[C@@]12C(=O)N(c3ccc(OC)cc3)C(=O)N1[C@H](c1ccc(Cl)cc1)[C@@H]1C(=O)N(C3CCCCC3)C(=O)[C@@H]12	D3 antag -57
CCCCCn1c(=O)[nH]c2cc(C(=O)NCc3ccc(OC)cc3)ccc2c1=O	none (no result: D3 antag, B2AR arrestin, Integrin act MD)
COc1ccc(-c2nnc(SCc3cc(=O)c4cc(C)cc(C)c4[nH]3)n2C)cc1	none (no result: D3 antag, B2AR arrestin, Integrin act MD)
Cc1ccc(S(=O)(=O)c2nc(-c3ccccc3)oc2NCCN2CCOCC2)cc1	D3 antag -73
CC(C)CN1CCN(Cc2ccc(Oc3ncccn3)cc2)CC1CCO (configuration not stated)	none
FC(F)(F)c1cccc(N2CCN(CC3CC=CCC3)CC2)c1 (configuration not stated)	D3 antag -65.6
CC(=O)c1cccc(NC(=O)c2ccc(Cl)c(S(=O)(=O)N3CCOCC3)c2)c1	none (no result: D3 antag, B2AR arrestin, Integrin act MD)
CCC(C)NCCOc1ccccc1C (configuration not stated)	D3 antag -67
Cc1ccc(NC(=O)Cn2c(-c3ccc(F)cc3)cnc2SCC(=O)Nc2c(C)cccc2C)cc1	D3 antag -70.8
CC(Oc1ccc(Br)cc1)C(=O)NC1CCN(Cc2ccccc2)CC1 (configuration not stated)	D3 antag -74.6
COc1ccccc1NC(=O)c1nnn(Cc2ccccc2)c1NC(C)=O	D3 antag -70
COc1cc(NC(=O)COC(=O)/C=C/c2c(C)nn(-c3ccc(F)cc3)c2Cl)cc(OC)c1	none
Cc1ccc(CN2CCC(c3cc(-c4cccs4)n[nH]3)CC2)cc1	D3 antag -78
Cc1ccc([N+](=O)[O-])c(OCCN2CCc3ccccc3C2)c1	D3 antag -60
COc1ccc(-n2nc(C#N)c(Cl)cc2=O)cc1	D3 antag -104.4
CC1CN(CCOCCOc2ccccc2-c2ccccc2)CC(C)O1 (configuration not stated)	none
COc1ccc(CNC(=O)c2ccc3[nH]c(C)c(C)c3c2)c(OC)c1	none (no result: D3 antag, B2AR arrestin, Integrin act MD)
Cc1cc(O)c(C(c2ccc(Cl)cc2)N2CCN(c3ccccc3)CC2)c(=O)n1Cc1ccco1 (configuration not stated)	none (no result: D3 antag, B2AR arrestin, Integrin act MD)
CCOC(=O)C1=CN(Cc2cccc(F)c2)S(=O)(=O)N(C)C1c1cccc(OC)c1 (configuration not stated)	DRD3 agonist 37.5
O=C(Nc1nc(-c2ccccc2)cs1)C1CCCO1 (configuration not stated)	D3 antag -91
COc1ccc(O)c(C(=O)/C=C/c2cc3ccccc3o2)c1	D3 antag -62
Clc1ccc(CN2CC[C@H]3C=CCc4cccc(c43)C2)cc1	D3 antag -84.3
CC(C)(C)c1ccc(Cn2nnc3c(=O)[nH]c(C4CCN(C(=O)c5ccco5)CC4)nc32)cc1	mIDH1 inhibitor inconclusive, DRD3 agonist 32
COC(=O)c1ccccc1NC(=O)C1=C(C)C(=O)OC12CCC(C)CC2 (configuration not stated)	none (no result: mIDH1 inhibitor, D3 antag, B2AR arrestin, Integrin act MD)
COC(=O)c1ccc(CSc2nc3c(cnn3-c3ccc(F)cc3)c(=O)[nH]2)o1	DRD3 agonist 31.8
CCOC(=O)c1cnc(Nc2nc3ccccc3o2)nc1CSC(=S)N(CC)CC	D3 antag -60, B2AR arrestin inconclusive
COc1cc(Nc2nc3c(S(=O)(=O)c4ccccc4)nnn3c3ccc(Cl)cc23)cc(OC)c1	none (no result: D3 antag, B2AR arrestin, Integrin act MD)
CC(C)n1cc(CN2CCC(n3nccc3NC(=O)CCCc3ccccc3)CC2)cn1	D3 antag -69
c1ccc2c(OCCCN3CCCCCC3)cccc2c1	D3 antag -60
CCc1ccc(NC(=O)CSc2ccc3nnc(CCNS(=O)(=O)c4ccc(OC)cc4)n3n2)cc1	none (no result: D3 antag, B2AR arrestin, Integrin act MD)
O=C(NCc1cccc(C(F)(F)F)c1)c1[nH]c(C(F)(F)F)nc1-c1ccccc1	D3 antag -63.0 (no result: mIDH1 inhibitor, B2AR arrestin, Integrin act MD)
Cc1nccc(-c2ccc(-n3cnc4ccccc43)cc2)n1	none
Clc1ccc(OCCOCCN2CCc3ccccc3C2)c(Cl)c1	D3 antag -74.4
CCCc1cc(=O)n2[nH]c(-c3ccco3)nc2n1	DRD3 agonist 43
COc1ccc(CCNC(=O)CSc2n[nH]c(-c3ccccc3Cl)n2)cc1OC	none (no result: D3 antag, B2AR arrestin, Integrin act MD)
CCCCN(C)CCNC(=O)c1cc2c(-c3cccc(OC)c3)nn(C)c2s1	D3 antag -78
CCn1c(=N)n(CCOc2ccc(Br)cc2)c2ccccc21	none (no result: D3 antag, B2AR arrestin, Integrin act MD)
Cc1cccc2cc(CN(Cc3nnnn3C3CCCCC3)C3CCCC3)c3nnnn3c12	D3 antag -64.8
COc1cc(/C=N\n2nnnc2N)ccc1OCc1ccc(F)cc1	D3 antag -54
COc1ccc2ccccc2c1/C=N/NC(=O)c1ccc([N+](=O)[O-])cc1	D3 antag -97
CC12CC3(C)CC(C)(C1)CC(C(=O)NCCc1ccc(S(N)(=O)=O)cc1)(C2)C3	Integrin act MD inconclusive
O=C(NCCCN1CCN(Cc2ccccc2Cl)CC1)Nc1ccccc1	none
CN1C(C(=O)c2ccccc2)=C(N)c2ccccc2S1(=O)=O	none
CCOc1ccc(NC(=O)c2nc(S(=O)(=O)Cc3ccccc3F)ncc2Cl)cc1	none (no result: D3 antag, B2AR arrestin, Integrin act MD)
CCSC1=NC2(CCCCC2)Nc2sc3c(c21)CCCC3	D3 antag -61
CN(C)c1ccc(/C=N\NC(=O)c2csnn2)cc1	none
C[C@H](NC(=O)c1nc[nH]c1C(=O)NC(c1ccccc1)c1ccccc1)C(=O)OC(C)(C)C	D3 antag -56
CCN1CCN(CC(=O)Nc2nc3ccc(OC)cc3s2)CC1	D3 antag -66
Cc1ccccc1/C=N/Nc1nc2ccccc2[nH]1	Integrin act MD inconclusive
Cc1onc(-c2ccccc2)c1C(=O)Nc1nc(-c2ccccc2)cs1	D3 antag -56
Cc1cccn2c(=O)c(/C=C(\C#N)c3nc4ccccc4n3C)c(Oc3ccc(Cl)cc3)nc12	none (no result: D3 antag, B2AR arrestin, Integrin act MD)
N#Cc1ccccc1NC(=O)C(=O)NCCc1csc2nc(-c3cccc(F)c3)nn12	none (no result: D3 antag, B2AR arrestin, Integrin act MD)
COc1cc(NC(=O)CN(c2cc(C)cc(C)c2)S(=O)(=O)c2c(C)[nH]c(=O)[nH]c2=O)cc(OC)c1	none
COc1ccc(-c2noc(-c3ccc(NCc4ccco4)c([N+](=O)[O-])c3)n2)cc1	none (no result: D3 antag, B2AR arrestin, Integrin act MD)
Cc1nc2ccccc2nc1OCC(=O)NCc1ccc2c(c1)OCO2	D3 antag -65
COc1ccc(OC)c(CCNC(=O)CCn2c(=O)c3cccn3c3cccnc32)c1	none (no result: D3 antag, B2AR arrestin, Integrin act MD)

Compound activity deposited in PubChem BioAssay by National Center for Advancing Translational Sciences (NCATS).
